Screening results (PubChem)
This excerpt belongs to a sample that is enriched for hits.
FECH block – human FECH heme synthesis enzyme inhibition | P22830 | purified FECH, Ni-mesoporphyrin absorbance 550 nm | calls only at 10 µM (by protocol) | 20,000 compounds, 3.3% hits | AID 1671448;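 active means enzyme reaction rate more than 3 SD below the solvent-only control wells on the same plate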;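 further: lower slope than DMSO wells means FECH inhibition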
Target sequence (P22830 whole entry, looked up): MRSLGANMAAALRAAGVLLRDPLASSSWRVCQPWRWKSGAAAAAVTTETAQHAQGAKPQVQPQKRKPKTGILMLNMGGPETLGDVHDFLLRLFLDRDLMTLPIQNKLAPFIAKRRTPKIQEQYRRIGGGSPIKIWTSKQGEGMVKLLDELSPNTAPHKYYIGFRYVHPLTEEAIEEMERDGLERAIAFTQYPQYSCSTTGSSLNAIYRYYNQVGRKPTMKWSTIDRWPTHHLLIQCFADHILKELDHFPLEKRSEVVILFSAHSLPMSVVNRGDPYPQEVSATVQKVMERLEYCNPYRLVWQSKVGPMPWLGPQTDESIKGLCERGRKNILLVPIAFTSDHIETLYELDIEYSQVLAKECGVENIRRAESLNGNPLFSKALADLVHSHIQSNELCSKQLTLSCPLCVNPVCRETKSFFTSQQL
Of the large screens only hits and unclear results are named; the others gave an inactive call.

COc1ccc(S(N)(=O)=O)cc1-c1noc(C2CCCCC2)n1	none
CCOc1ccccc1NC(=O)CN1CCCN(Cc2ccccc2)S1(=O)=O	none
Cc1cc(C)cc(C(=O)Nc2cc(C)nn2-c2ncnc3c2cnn3-c2cccc(Cl)c2)c1	FECH block active
CCn1nc(CC(C)C)cc1C(=O)NCc1nnc2n1CCC2	none
Cc1ccc(N2C(=O)CCS2(=O)=O)cc1S(=O)(=O)Nc1cccc(C)c1C	none
CCc1c(C)nc2ncnn2c1Sc1ccc(NC(=O)c2ccc(OC)cc2)cc1	none
Cc1cc(C(=O)NCCCc2cccnc2)c2cccc(C)c2n1	none
COC(=O)C1CCN(S(=O)(=O)c2cc(N3C(=O)CCS3(=O)=O)ccc2C)CC1	FECH block active
Cc1cc(C)n2nc(CN(C(=O)Cc3ccccc3)c3ccc(Cl)cc3)nc2n1	none
Cc1ccc(-n2ncc3c(-n4nc(C)cc4NC(=O)C4CCCC4)ncnc32)c(C)c1	FECH block active
O=C(CN1CCCN(Cc2cccc(Cl)c2)S1(=O)=O)Nc1ccccc1	none
CSc1nc(NCCCN2CCOCC2)c(C#N)c(-c2ccc(C)cc2)n1	none
Cc1cccc(OCCN2CCCN(C(=O)c3ccco3)CC2)c1C	none
COc1ccc(NC(=O)C2CCN(c3ccc(-c4ccccc4)nn3)CC2)c(OC)c1	none
O=c1cc(CNCc2ccccc2)nc2nc(NCc3ccccc3)[nH]n12	FECH block active
CCc1c(C)nc2ncnn2c1Sc1ccc(NC(=O)Nc2ccc(C)cc2C)cc1	none
CN(C)S(=O)(=O)NCc1nc2cccnc2n1Cc1ccc(F)cc1	none
CC(C)c1ccc2c(c1)-c1ccccc1S(=O)(=O)N2CC(=O)NCc1ccccn1	FECH block active
O=C(CN1C(=O)C2CCCCN2C(=O)c2ccccc21)N1CCN(Cc2ccccc2)CC1 (centres undefined)	none
Cc1cc(NC(=O)CNCc2csc(-c3cnccn3)n2)ccc1Cl	none
COc1ccc(CNc2nc3nc(CN4CCCC4)cc(=O)n3[nH]2)cc1	FECH block active
O=C1CC(=O)Nc2cc(S(=O)(=O)N3CCCCC3)ccc2N1	none
Cc1ccc(CN2CCCN(CC(=O)Nc3ccc(C)cc3Cl)S2(=O)=O)cc1	none
COC(=O)[C@]1(C)N[C@H](c2ccc(-c3ccncc3)cc2)[C@@H]2C(=O)N(C)C(=O)[C@@H]21	none
COc1ccc(CNC(=O)CSCc2nc(-c3ccc(OC)c(OC)c3)no2)cc1	none
CCN(Cc1ccc(C)o1)C(=O)[C@@H]1C[C@H](N)CN1C	none
CN(Cc1nc(C2CC2)no1)C(=O)[C@@]12CC[C@@](C)(OC1=O)C2(C)C	none
COc1ccc(CNc2nc3nc(CNc4ccccc4C)cc(=O)n3[nH]2)cc1	none
Cc1ccc(CCNC(=O)c2cc(C3CC3)[nH]n2)o1	none
CCc1c(C)nc2ncnn2c1Sc1ccc(NC(=O)c2ccccc2)cc1	none
O=c1cc(CNc2cccc(C(F)(F)F)c2)nc2nc(NCc3ccccc3)[nH]n12	none
COCCC(=O)N[C@H]1C[C@@H](C(=O)NC2C3CC4CC(C3)CC2C4)N(C)C1 (some centres undefined)	none
CN1CC=C(CN(Cc2ccc3c(c2)OCO3)C(=O)c2cccs2)CC1	none
COc1ccc(N2CCCS2(=O)=O)cc1NC(=O)c1cccc(Cl)c1	none
Cc1ccc(NC(=O)CN2C(=O)CN(C)C(=O)c3ccccc32)cc1	none
CCN1CCN(c2nc(Nc3cccc(OC)c3)c3cnn(-c4ccccc4)c3n2)CC1	none
COc1ccc(CN2CCCN(Cc3ccccc3Cl)S2(=O)=O)cc1	none
COc1ccc(NS(=O)(=O)c2cc(N3C(=O)CCS3(=O)=O)ccc2OC)c(OC)c1	none
Cc1ccc(NCc2nc3nc4c(c(=O)n3[nH]2)CCC4)c(C)c1	FECH block active
CCN1C(SCC(=O)Nc2cc(C)ccc2OC)=NS(=O)(=O)c2ccccc21	FECH block active
Cc1c[nH]c(CN2Cc3ncccc3C2=O)c(C)c1=O	none
O=C1CC2(CCN(C(=O)C/C=C/c3ccccc3)CC2)CN1	none
CCCc1c(C)nc2ncnn2c1Sc1ccc(NC(=O)c2ccc(C)cc2)cc1	none
CCN(CCN(C)C)c1ncc(NS(=O)(=O)c2cc(C)cc(C)c2)cc1C(=O)O	none
Cc1ccc(N2C(=O)N(CC(=O)N3CCN(c4ccccc4)CC3)c3ccccc3S2(=O)=O)c(C)c1	none
CN1CC2(CCN(C(=O)CCc3cccnc3)C2)OC1=O (centres undefined)	none
O=C(CN1CCN(Cc2ccccc2Cl)S1(=O)=O)Nc1ccc(F)cc1	none
CCCc1c(-c2ccccc2)ncn1Cc1ccc(C(=O)N2CCCC2)cc1	none
CCOC(=O)c1ccc(NC(=O)CN2CCN(Cc3ccccc3)S2(=O)=O)cc1	none
CCc1c(C)nc2ncnn2c1Sc1ccc(NC(=O)NCCc2ccccc2)cc1	FECH block active
CCc1c(C)nc2ncnn2c1Sc1ccc(NC(=O)NCc2ccc(F)cc2)cc1	none
Cn1ncc2c(NCCNC(=O)c3cccnc3)nc(C(C)(C)C)nc21	none
Cc1ccc(-c2nc(CSc3nc4c(c(=O)[nH]3)CCCC4)c(C)o2)cc1	none
O=C(NCCN1CCCOC1=O)C1CCN(Cc2ccco2)CC1	none
CCCc1c(C)nc2ncnn2c1Sc1ccc(NC(=O)CC)cc1	none
C/C=C(\C)CN1CCC(OCc2cccnc2)CC1	none
Cc1cc(C)n2nc(CN(C(=O)c3cccc(Cl)c3)c3ccc(F)cc3)nc2n1	none
O=C(CC1CCN(S(=O)(=O)c2ccccc2)CC1)NCCN1CCCCC1	none
CCN1C(SCC(=O)N2CCN(c3ccccc3F)CC2)=NS(=O)(=O)c2ccccc21	none
Cc1cccc(Nc2nc(NCc3cccnc3)nc3c2cnn3-c2ccccc2)c1	none
CN(C1CCS(=O)(=O)C1)S(=O)(=O)c1ccc(N2C(=O)CCS2(=O)=O)cc1 (centres undefined)	none
CC(=O)c1ccc(N2CCN(S(=O)(=O)c3cc(C(=O)N4CCCC4)cs3)CC2)cc1	FECH block active
O=C(CCC(=O)N1CCc2cc(S(=O)(=O)N3CCc4ccccc4C3)ccc21)N1CCCC1	none
Cc1cc(C)cc(NS(=O)(=O)c2cc(N3C(=O)CCS3(=O)=O)ccc2C)c1	none
Cc1cccc(NCc2nc3nc4c(c(=O)n3[nH]2)CCC4)c1	FECH block active
O=c1cc(CN2CCCC2)nc2nc(NCc3ccc(F)cc3)[nH]n12	none
COc1ccc(CCNC(=O)CN2CCN(Cc3ccc(F)cc3Cl)S2(=O)=O)cc1OC	FECH block active
COc1c(F)cccc1C(=O)N1CCC2(CC1)CC(C(=O)O)N(C)C2 (centres undefined)	none
Cc1cc(C)n(C2CCN(c3ncnc4sc5c(c34)CCNC5)C2)n1 (centres undefined)	none
CC(C(=O)NCc1cccnc1-n1cnc2ccccc21)N1CCCC1 (centres undefined)	none
CCOc1ccccc1NC(=O)Nc1ccc(Sc2c(CC)c(C)nc3ncnn23)cc1	none
O=C(CN1CCN(Cc2ccccc2Cl)S1(=O)=O)NCc1ccccc1Cl	none
O=C(NCCc1ncc[nH]1)C1CC(=O)N(C2CCCC2)C1 (centres undefined)	none
CCc1ccccc1N1C(=O)c2cc3ccsc3n2CC1(C)C(=O)NCCOC (centres undefined)	none
Cc1cc(C)cc(NC(=O)CC(=O)NCCSc2ncn[nH]2)c1	none
O=C(CN1CCN(Cc2ccc(F)cc2Cl)S1(=O)=O)NCc1ccccc1	FECH block active
Cc1ccc(C(=O)Nc2cc(C)nn2-c2ncnc3c2cnn3-c2cccc(C)c2C)cc1	FECH block active
Cc1ccc(N2C(=O)CCS2(=O)=O)cc1S(=O)(=O)Nc1ccc(F)c(Cl)c1	none
CCc1c(C)nc2ncnn2c1Sc1ccccc1NC(=O)c1ccccc1C	none
